# Compound activity from PubChem BioAssay.
# Only some compounds are listed: those with a hit (about 2.3% of all), similar ones and a draw of the others.
# Anesthetic bind: qHTS Assay for Identification of Novel General Anesthetics. Ferritin light chain (Equus caballus), P02791. apoferritin/1-aminoanthracene competitive binding, fluorescence. Potency, µM (top dose mostly 77.5 µM), without a hit: at the highest dose activity change, negative = displacement, usual class: inhibitors. hit rate 0.074% among 350,000; also: potency is read from the fitted curve at half-maximal effect; % is scaled to controls: 0 for no effect and ±100 for the full control effect; nearly all actives have a fitted effect of over 20% in size
# Target sequence (P02791 2-175 limits assumed): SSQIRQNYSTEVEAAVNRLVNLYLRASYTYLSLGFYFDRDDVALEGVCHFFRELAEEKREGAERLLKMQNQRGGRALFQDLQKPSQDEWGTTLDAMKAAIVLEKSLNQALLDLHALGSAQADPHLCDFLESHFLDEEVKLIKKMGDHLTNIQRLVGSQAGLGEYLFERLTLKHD
#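 Apoferritin-based anesthetic binding model; compound displacement of fluorescent 1-AMA measured as endpoint fluorescence after 10 minutes at room temperature, scaled to free-ligand and complex controls.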
# A549 viability: Nrf2 qHTS screen for inhibitors: counterscreen for cytotoxicity | Potency, µM (top dose mostly 46 µM), inactives show at the highest dose activity change, negative = cytotoxicity, most hits filed as inhibitors | AID 504648, 2011 | A549 ARE-Fluc cells, CellTiter-Fluor viability, 18-24 h | hit rate 0.16% among 390,000; also: potency is read from the fitted curve at half-maximal effect; % is scaled to controls: 0 for no effect and ±100 for the full control effect
#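 A549 ARE_Fluc cells in 5% FBS OPTI-MEM were exposed to compounds in concentration-response for 18-24 h at 37 deg C. Viability was read by CellTiter-Fluor fluorescence (Ex 405/Em 525) after 30 min, before the luciferase read.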
# Giardia kill: Small Molecules that selectively kill Giardia lamblia: qHTS; Giardia lamblia trophozoite viability; activity change, % at 7.66 µM, hits read low; hit rate 0.15% among 340,000; AID 540267, 2011; in the data active = activity change below about -80%; inconclusive = between about -30% and that limit;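 also: parasites exposed to compound for two days anaerobically before the ATP read; % is scaled to controls: 0 for no effect and ±100 for the full control effect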
#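 Luminescent ATP signal served as the viability read-out, measured 15-30 min after adding ATP detection reagent to trophozoites that had been incubated with compounds for 48 hrs at 37 deg C anaerobically at 100 cells/well.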
# mIDH1 inhibitor: qHTS for Inhibitors of mutant isocitrate dehydrogenase 1 (IDH1): qHTS. Potency, µM (doses to about 76.6 µM), without a hit: at the highest dose activity change, negative = inhibition, usual class: inhibitors. hit rate 0.093% among 390,000. AID 602179, 2012. Isocitrate dehydrogenase [NADP] cytoplasmic (Homo sapiens), O75874. IDH1-R132H enzyme, NADPH consumption, diaphorase/resazurin fluorescence; also: potency is read from the fitted curve at half-maximal effect; % is scaled to controls: 0 for no effect and ±100 for the full control effect; nearly all actives have a fitted effect of over 65% in size
# Target sequence (O75874 whole entry R132H, stated change not applied): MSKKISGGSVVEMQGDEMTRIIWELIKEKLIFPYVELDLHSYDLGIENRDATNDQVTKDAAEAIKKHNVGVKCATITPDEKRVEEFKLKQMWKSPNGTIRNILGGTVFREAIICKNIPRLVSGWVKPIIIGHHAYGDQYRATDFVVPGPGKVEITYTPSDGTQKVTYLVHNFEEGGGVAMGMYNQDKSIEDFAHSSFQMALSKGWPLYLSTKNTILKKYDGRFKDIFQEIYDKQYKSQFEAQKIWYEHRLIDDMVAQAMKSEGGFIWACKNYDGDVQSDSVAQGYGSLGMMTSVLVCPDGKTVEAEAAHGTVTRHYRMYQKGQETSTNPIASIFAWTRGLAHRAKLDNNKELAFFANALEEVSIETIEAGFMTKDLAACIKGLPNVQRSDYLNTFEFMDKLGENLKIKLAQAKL
#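 IDH1-R132H (0.5 ug/mL) preincubated 30 min with compound, then NADPH (0.016 mM) and alpha-KG (2 mM) added; 80 min at RT, pH 7.5. Remaining NADPH coupled via diaphorase/resazurin to fluorescence (540/590 nm); concentration-response curves normalized to no-enzyme control.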
# Nrf2 ARE act: qHTS of Nrf2 Activators | AREc32 ARE-luciferase reporter (MCF7-derived line), luminescence, 24 h | Potency, µM (titrated, usually from 46.1 µM), for inactives: at the top dose activation, actives largely listed as activators | hit rate 0.31% among 410,000; also: potency is read from the fitted curve at half-maximal effect; % of control where 0% means no effect; nearly all actives have a fitted effect of over 65% in size
#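 AREc32_Fluc, 1000 cells/well, OPTI-MEM + 5% FBS, o/n 37 deg C 5% CO2; 23 nL cpd by pin tool, 24 hr; Steady-Glo 30 min RT, luminescence.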
# Nrf2 block: Nrf2 qHTS screen for inhibitors; A549 ARE-Fluc reporter, luciferase luminescence, 18-24 h; Potency, µM (highest dose often 46 µM), for the others: at the highest dose activity change, negative = inhibition, actives largely listed as inhibitors; hit rate 2.1% among 360,000; also: potency is read from the fitted curve at half-maximal effect; % is scaled to controls: 0 for no effect and ±100 for the full control effect; nearly all actives have a fitted effect of over 60% in size
#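 Quantitative HTS in A549 cells stably bearing an antioxidant response element-firefly luciferase construct. Inhibition of Nrf2-driven transcription was scored by luminescence after 18-24 h of compound exposure at 37 °C.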
# An asterisk follows results filed as active; ? = inconclusive; · = not tested or not shown; [ ] = dose if it differs, or a comment. Unless noted, calls follow the shape of the dose curve; as a rule, active = well fitted curve in the direction sought with a large enough effect; inconclusive = small, poorly fitted or top-dose-only effect, or another doubt; inactive = no such curve, though single readings can be large; an effect the other way counts as inactive or inconclusive.
SMILES,Anesthetic bind,A549 viability,Giardia kill,mIDH1 inhibitor,Nrf2 ARE act,Nrf2 block
CCOc1ccccc1C1NC(=O)NC(C)=C1C(=O)OC1CCCCC1 (stereo unspecified),-13%,-26%,-12,-11%,0%,21µM*
CCOC(=O)N1CCC(n2c(SCC(=O)NCc3ccccc3)nc3ccccc3c2=O)CC1,-8%,-3%,12,2%,0%,-15%
COc1cc(F)c(S(=O)(=O)N2CCCN(S(=O)(=O)c3ccc4c(c3)OCCO4)CC2)c(F)c1,·,-18%,·,·,·,?
CCOC(=O)c1c(C)[nH]c(C)c1C(=O)COC(=O)/C=C/c1cccc(Cl)c1,?,-4%,-13,0%,16%,-3%
O=S(=O)(c1ccc(Cl)cc1)c1nc(-c2cccc(Br)c2)oc1NCc1ccccc1,11%,0%,·,-9%,1%,1%
COc1cccc2sc3ccc(C#Cc4ccc(N)cc4)cc3c(=O)c12,-16%,?,-22,17%,-1%,?
CCc1cccc(NC(=O)c2oc3ccc4c(c3c2C)C(=O)CC(C)(C)O4)c1,-2%,8%,·,2%,0%,?
Cc1nn(-c2nc3ccccc3[nH]2)c(=O)c2ccccc12,8%,-4%,-97*,1%,-2%[9.22 µM],1.3µM*
Cc1ccc(NS(=O)(=O)c2ccc3c(c2)N(C)CCO3)cc1,-9%,-6%,-26,1%,3%,26µM*
CCOc1ccc(/C=C2\SC(=S)NC2=O)cc1OC,-21%,-19%,3,-6%,18%,-11%
O=C(/C=C/c1cccc([N+](=O)[O-])c1)Nc1cccc(NC(=O)c2ccco2)c1,-8%,?,14,0%,3%,21µM*
CCCN(CC(=O)Nc1cc(Cl)ccc1Cl)C(=O)/C=C/c1ccco1,?,1%,-14,6%,11µM*,-19%
Cc1ccc(C(=O)Nc2cccc(C(=O)OCc3cc(=O)n4nc(C5CC5)sc4n3)c2)cc1,6%,1%,·,-2%,3%,·
O=C1CN(C(=O)COC(=O)/C=C/c2ccco2)c2ccccc2N1,-19%,1%,0,-5%,13µM*,0%
CN(CC(=O)N1CC=C(c2ccccc2)CC1)S(=O)(=O)c1ccc2c(c1)c(=O)n(C)c(=O)n2C,?,12%,49,-8%,5%,1%
COc1ccc2sc(N(CCN(C)C)C(=O)/C=C/c3cccs3)nc2c1,47%,-1%,20,-5%,10µM*,-8%
Nc1ncnc2c1c(I)cn2C1OC(CO)C(O)C1O (stereo unspecified),-8%,·,·,·,·,·
CCCOc1ccc(C(=O)NNC(=S)NC(=O)CC)cc1,-14%,?,-14,0%,0%,4.6µM*
COc1cccc(NS(=O)(=O)c2ccc3c(c2)CCN3C(C)=O)c1,1%,-6%,6,0%,4%,10µM*
COc1ccc(C2Nc3ccccc3C(=O)N2CCO)cc1COc1ccc(NC(C)=O)cc1 (stereo unspecified),·,-9%,·,·,·,-11%
CCCCC1(O)CC(C(F)(F)F)=NN1C(=O)COc1ccccc1 (stereo unspecified),-14%,?,7,6%,0%,16µM*
COc1ccc(NS(=O)(=O)c2cccc(NC(=O)CCC(=O)c3ccc(Cl)cc3)c2)cc1,-12%,-28%,-8,-5%,9%,21µM*
O=C(Nc1ccc(Cc2ccncc2)cc1)c1ccc([N+](=O)[O-])o1,-15%,-13%,-88*,-5%,?,0%
CCCC(=O)Nc1ccc2nn(-c3ccc(OC)cc3)nc2c1,78%,-10%,-7,2%,3%,?
CCc1cccc(CC)c1NC(=S)NCCc1c(C)[nH]c2ccc(C)cc12,-8%,-17%,34,3%,-2%,16µM*
SMILES,Anesthetic bind,A549 viability,Giardia kill,mIDH1 inhibitor,Nrf2 ARE act,Nrf2 block
COc1ccc(-c2nc(NCCCN(C)C)c3ccccc3n2)cc1,-5%,?,-99*,6%,10%,-8%
CN(CC(=O)Nc1ccc(Cl)cc1)C(=O)c1ccc(N2CCCC2=O)cc1,·,8%,-4,-8%,4%,6%
O=C(c1ccc(N2CCN(C(=O)c3ccc(F)c(F)c3)CC2)cc1)c1cccc(F)c1,-7%,-15%,17,1%,0%,16µM*
Cc1ccc2[nH]c3c(=O)n(CC(=O)N4CCCCC4)ncc3c2c1,3%,0%,·,-9%,0%,?
CCC(=O)N1CCN(c2nc(CC)nc3sc4c(c23)CCCC4)CC1,-17%,-10%,-11,-13%,0%,-29%
O=C(N/N=C1\C/C(=N\NC(=O)c2ccncc2)c2ccccc21)c1ccncc1,-15%,?,7,-2%,?,7.3µM*
O=C(N/N=C/C(Cl)=C/c1ccccc1)c1ccncc1,-15%,-7%,-12,3%,22µM*,-5%
COC(=O)c1ccc(C(/C=C/[C@@H](C)C(=O)NCCc2c[nH]c3ccccc23)NC(=O)OCc2ccccc2)cc1 (stereo partly specified),5%,·,·,·,·,·
CCCOc1ccc(C(=O)Nc2cc(-c3nc4ccccc4[nH]3)ccc2C)cc1,-17%,-10%,·,3%,6%,?
O=C1OC(/C(=C\Nc2cc(Cl)ccc2O)[N+](=O)[O-])c2ccccc21 (stereo unspecified),-21%,-8%,-22,-11%,11µM*,?
CCOC(=O)C(C)N1C(=O)S/C(=C/c2ccc3c(c2)n(C)c(=O)n3C)C1=O (stereo unspecified),-4%,-6%,-2,1%,?,21µM*
C#Cc1nc(Nc2cccc(Cl)c2)nc(NC2CCCC2)n1,·,-8%,·,·,·,?
O=C(CSc1nc2c([nH]c3ccccc32)c(=O)n1-c1ccc(F)cc1)NCC1CCCO1 (stereo unspecified),-3%,-17%,·,-5%,1%,·
O=C(Nc1cccc(C(F)(F)F)c1)N1CCN(C(=O)Nc2cccc(C(F)(F)F)c2)CC1,-7%,-10%,15,5%,0%,2%
O=C1CC(C(F)(F)C(F)(F)C(F)(F)C(F)F)=Nc2ccccc2N1,50µM*,0%,13,3%,0%,-9%
CN1C(=O)C2(NCCc3c2[nH]c2ccccc32)c2ccccc21 (stereo unspecified),-6%,-16%,-7,3%,3%,0%
CCOC(=O)c1ccc(N2C(=O)c3n[nH]c(C)c3C2c2ccccn2)cc1 (stereo unspecified),-13%,4%,37,-6%,3%,7%
O=C(NC1CCCCC1)C(c1cccnc1)N(C(=O)CCl)c1cccc(Cl)c1 (stereo unspecified),-23%,-19%,-1,-8%,13µM*,?
